The results in this text go back to PubChem BioAssay AID1345085 (National Center for Advancing Translational Sciences (NCATS), 2018).

Results filed as inconclusive are left out. A number with no mark means an inactive call. The source made the active and inactive calls. Calls follow the shape of the dose curve; as a rule, active = well fitted cell-killing curve with a large enough effect; inconclusive = small, poorly fitted or top-dose-only effect, or effect the other way; inactive = no such curve, though single readings can be large or run the other way.
% is scaled to controls: 0 for no effect and ±100 for the full control effect; potency is read from the fitted curve at half-maximal effect.

The test system of the assay is Es-2. As to the kind of experiment: Confirmatory qHTS for gynecologic anti-cancer compounds from libraries of approved drugs and bioactive compounds. Also: nearly all actives have a fitted effect of over 55% in size. The note with it: gynecologic cancer cell panel viability, ATPlite luminescence, 48 h; series mostly up to 57.6 µM; activity change, negative = viability loss: at the top concentration. The source says:
National Center for Advancing Translational Sciences [NCATS] Assay Overview: Chemotherapeutic drug responses vary from cancer to cancer and from patient to patient. These variations could be caused by a number of factors including patient genomic background, tumor mutations, tumor heterogeneity, and aspects of drug treatment. Chemotherapeutic drug resistance is also a common issue and can lead to ineffective treatment and patient death. Here we have profiled the cell killing effects of thousands of compounds to characterize the responses in three gynecological cancers, identify cancer-selective compounds, and understand the diversity of responses to these compounds from pan-cancer suppressors to single cell line selective compounds. In this assay, we screened a 7,914 compound drug library that included approved drug and bioactive compounds in six ovarian, three cervical, and two placental cancer cell lines using the ATPlite assay for cell viability. ATPlite is a luminescence based assay reliant on the conversion of a luciferase substrate to light in the presence of ATP. As a cytotoxic compound will suppress growth and decrease the number of cells, the concentration of ATP will decrease, and less light signal will be detected in the well. Hits were selected from the primary screen for follow-up confirmation. For the confirmation screens, the ovarian cancer cell lines included CAOV-3, SK-OV-3, SW 626, ES-2, PA-1, and TOV-21G. The cervical cancer cell lines included HeLa, Ca Ski, and C-33 A. The placental cancer cell lines included JEG-3 and JAR. HEK 293T cells were used as the control cell line to determine the selectivity index. The ATPlite assay was used to determine the IC50 values.
Assay Protocol Summary: 1,000 cells in 4 uL of media were dispensed into white, solid bottom 1536-well plates using a Multidrop Combi (Thermo Scientific). The Assay plates were incubated for 16 hours at 37 C with 5% CO2 in assay plates, followed by the addition of 23 nL of DMSO or drug dissolved in DMSO. . Each compound was assayed in 11 concentrations (1:3 dilution) from 57.5 uM to 0.977 nM, using the automated Wako 1536 Pin Tool workstation and incubated at 37 C with 5% CO2 48 hours. 4 uL of ATPlite, the ATP monitoring reagent, was then added to the each well of the assay plates using the Multidrop Combi reagent dispenser followed by incubation for 15 minutes at room temperature. The resulting luminescence was measured using the ViewLux plate reader.
Background: Quantitative high-throughput screening tests each substance at several concentrations.
As for `NC(=O)Nc1cc(-c2cccc(F)c2)sc1C(=O)NC1CCCNC1` (stereo not given), the Potency is 0.344 µM (active).

Take `CCN1CCN(Cc2ccc(-c3cc4c(NC(C)c5ccccc5)ncnc4[nH]3)cc2)CC1` (stereo not given): the Potency was 27.3 µM (active).

For `CS(=O)(=O)c1ccc(C(=O)Nc2ccc(Cl)c(-c3ccccn3)c2)c(Cl)c1`, the “activity change, negative = viability loss” value was 5.55%.

`Cc1cc(C2CCCCC2)n(O)c(=O)c1`: the Potency was 9.94 µM (active).

For the compound `Nc1ccccc1NC(=O)c1ccc(CNc2nccc(-c3cccnc3)n2)cc1`, the Potency is 2.43 µM (active).

On to `Nc1nccc(Oc2ccc(NC(=O)c3c[nH]cc(-c4ccc(F)cc4)c3=O)cc2F)c1Cl`, for which the Potency was 34.3 µM (active).

As for `O=C(c1ccc(/C=C/c2n[nH]c3ccccc23)cc1)N1CCNCC1`, the Potency was 27.3 µM (active).

In the case of `CCOC(=O)C1=C(C)NC2=C(C(=O)CC(C)(C)C2)C1c1ccc(-c2ccccc2)cc1` (stereo not given), the “activity change, negative = viability loss” value is -4.79%.

As for `Cc1ccc(NC(=O)c2ccc(CN3CCN(C)CC3)cc2)cc1Nc1nccc(-c2cccnc2)n1`, the “activity change, negative = viability loss” value is 4.97%.

Consider `CS(=O)(=O)c1ccc(-c2cnc(N)c(C(=O)Nc3ccccc3)n2)cc1`, for which the “activity change, negative = viability loss” value was -16.2%.

Take `CN1C(=O)C(Cc2c[nH]c3ccccc23)NC1=S` (stereo not given): the “activity change, negative = viability loss” value was -13.7% [at 19.5 µM].

As for `O=c1[nH]c(=O)n([C@H]2C[C@H](O)[C@@H](CO)O2)cc1Br`, the “activity change, negative = viability loss” value was 5.77%.

Consider `CCCCc1oc2ccccc2c1C(=O)c1cc(I)c(OCCN(CC)CC)c(I)c1`, for which the Potency was 70.8 µM (active).

Turning to `N=C(N)c1ccc(OCCCCCOc2ccc(C(=N)N)cc2)cc1`, the “activity change, negative = viability loss” value was -18.9%.

In the case of `O=C(O)c1ccc(Nc2ncc3c(n2)-c2ccc(Cl)cc2C(c2c(F)cccc2F)=NC3)cc1`, the “activity change, negative = viability loss” value was 5.57%.

For the compound `CCCCN(CCCC)CC(O)c1cc(Cl)cc2c1-c1ccc(Cl)cc1/C2=C/c1ccc(Cl)cc1` (stereo not given), the “activity change, negative = viability loss” value was -28.3%.

For the compound `CCc1c2c(nc3ccc(OC(=O)N4CCC(N5CCCCC5)CC4)cc13)-c1cc3c(c(=O)n1C2)COC(=O)[C@]3(O)CC`, the Potency is 12.2 µM (active).

With `CNc1nccc(-c2cccnc2Oc2cc(C(=O)Nc3cccc(C(F)(F)F)c3)ccc2C)n1`, the Potency was 6.11 µM (active).

On to `CCCCc1oc2ccc(NS(C)(=O)=O)cc2c1C(=O)c1ccc(OCCCN(CCCC)CCCC)cc1`, for which the Potency is 24.3 µM (active).

In the case of `Cc1cc(CN2CCN(c3c(Br)cnc4nc(-c5ccc(N6CCN(C)CC6)cc5)[nH]c34)CC2)no1`, the Potency was 7.69 µM (active).

Turning to `CC[C@H](Nc1ncnc2nc[nH]c12)c1nc2cccc(F)c2c(=O)n1-c1ccccc1`, the activity change, negative = viability loss is 8.76% [at 10.7 µM].

Consider `COc1cc(-c2nn(C3CCC(N4CCN(C(C)=O)CC4)CC3)c3ncnc(N)c23)ccc1NC(=O)c1cc2ccccc2n1C` (stereo not given), for which the Potency was 30.6 µM (active).

As for `CCN[C@H]1C[C@H](C)S(=O)(=O)c2sc(S(N)(=O)=O)cc21`, the “activity change, negative = viability loss” value is 0.905%.

Regarding `CC(C)Oc1ccc(C(=O)NC(CNC(=O)CN(C)C)Cc2ccc(-c3cn4cccc(C(C)O)c4n3)cc2)cc1Cl` (stereo not given), the Potency is 0.385 µM (active).

Take `Nc1ccn([C@@H]2O[C@H](CO)[C@@H](O)C2(F)F)c(=O)n1`: the Potency was 0.0306 µM (active).

Consider `Cc1ccc(C(=O)N(CCCN)C(c2nc3cc(Cl)ccc3c(=O)n2Cc2ccccc2)C(C)C)cc1` (stereo not given), for which the Potency was 3.85 µM (active).

With `COc1ccc2c(c1OC)C(=O)O[C@@H]2[C@H]1c2c(cc3c(c2OC)OCO3)CCN1C`, the “activity change, negative = viability loss” value is -1.17%.

`OCCNC1CCCc2c1[nH]c1ccc(-c3ccccc3)cc21` (stereo not given): the Potency is 19.3 µM (active).

With `Oc1cn2c(n1)Nc1ccc(Cl)c(Cl)c1C2`, the “activity change, negative = viability loss” value was -1.22% [at 19.5 µM].

Consider `CC1=C(/C=C/C(C)=C/C=C/C(C)=C/C(=O)Nc2ccc(O)cc2)C(C)(C)CCC1`, for which the Potency is 27.3 µM (active).

On to `CC(Oc1ccc2[nH]nc(/C=C/c3cnn(CCO)c3)c2c1)c1c(Cl)cncc1Cl` (stereo not given), for which the Potency was 4.32 µM (active).

In the case of `Cc1nc(N)sc1-c1ccnc(Nc2ccc(N3CCOCC3)cc2)n1`, the Potency was 9.68 µM (active).

Turning to `CNCc1ccc(-c2[nH]c3cc(F)cc4c3c2CCNC4=O)cc1`, the “activity change, negative = viability loss” value is -16.9%.

As for `CN(C)/N=N/c1nc[nH]c1C(N)=O`, the “activity change, negative = viability loss” value is -10.7%.

In the case of `CCc1c2c(nc3ccc(O)cc13)-c1cc3c(c(=O)n1C2)COC(=O)[C@]3(O)CC`, the Potency was 0.0385 µM (active).

As to `N#CC1(c2cccc(C(=O)Nc3cc(Oc4ccc5nc(NC(=O)C6CC6)sc5n4)ccc3F)c2Cl)CC1`, the Potency is 5.44 µM (active).

As to `Cc1cnc(Nc2ccc(OCCN3CCCC3)cc2)nc1Nc1cccc(S(=O)(=O)NC(C)(C)C)c1`, the Potency is 8.63 µM (active).

For `C1CCC(C(CC2CCCCN2)C2CCCCC2)CC1` (stereo not given), the Potency was 24.3 µM (active).

Regarding `CC1(C)[C@@H](O)CC[C@]2(C)[C@H]3C(=O)C=C4[C@@H]5C[C@@](C)(C(=O)O)CC[C@]5(C)CC[C@@]4(C)[C@]3(C)CC[C@@H]12`, the “activity change, negative = viability loss” value is 12.5%.

Regarding `NC(=O)c1cnc(-c2ccc(C3(N)CCC3)cc2)c(-c2ccccc2)c1`, the Potency is 24.3 µM (active).
